From the supplement of paper PMC8699584
Where a name gives a salt, the structure may show the parent alone. ± gives the standard deviation of the averaged measurements.

Tests used:
Molm13 = test: cell viability relative to DMSO control (bortezomib = 0%); higher = less growth inhibition; details: 10 nM; 72 h
Summary of the method: (§1)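 Viability was determined with CellTiter-Glo luminescence. Acute myeloid leukemia cells (1000 per well, 50 µL) were exposed for 72 h to 679 approved and investigational compounds at a single 10 nM dose in 384-well plates. Percentages came from per-plate linear regression, setting DMSO-treated wells to 100% and positive-control-treated wells to 0%.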

Mv4-11 = test: as above; details: 10 nM; 72 h
Summary of the method: as §1

`COc1ccc(S(=O)(=O)N(CCO)c2ccccc2CN(C)C/C=C/c2ccc(Cl)cc2)cc1` [KN-93 Phosphate] was tested. Which cell viability (Molm13) did it give?
The cell viability was 99.1 ± 2.2%.

What about the cell viability (Mv4-11) of the same compound?
The cell viability was 101 ± 5.2%.

For `CNC(=O)c1cc(Oc2ccc(NC(=O)Nc3ccc(Cl)c(C(F)(F)F)c3)cc2)ccn1` [Sorafenib tosylate], which cell viability (Molm13) is on record?
The cell viability was 63.1 ± 6.6%.

What about the cell viability (Mv4-11) of the same compound?
Its cell viability is 69.2 ± 10%.

For `Nc1ncnc2c1ncn2C1OC(COP(=O)(O)O)C(O)C1O` (stereo not drawn) [Adenosine 5'-monophosphate monohydrate], which cell viability (Molm13) is on record?
The cell viability was 102 ± 34%.

What about the cell viability (Mv4-11) of the same compound?
The cell viability was 97.2 ± 0.99%.

With `CN(c1ccccc1CNc1nc(Nc2ccc3c(c2)CC(=O)N3)ncc1C(F)(F)F)S(C)(=O)=O` as the compound, how does the cell viability (Molm13) read?
The cell viability was 112 ± 25%.

And the cell viability (Mv4-11)?
Its cell viability is 96.4 ± 15%.

Which cell viability (Molm13) does the source give for `CN1CCC(CNc2ccc3ncc(-c4cccc(OC(F)(F)F)c4)n3n2)CC1` [SGI-1776 free base] here?
Its cell viability is 92.3 ± 5.5%.

What about the cell viability (Mv4-11) of the same compound?
Its cell viability is 97.7 ± 14%.

With `Nc1ncnc2c1c(-c1cccc(OCc3ccccc3)c1)cn2C1CC(CN2CCC2)C1` (stereo not drawn) [NVP-AEW541 (hydrochloride)] as the compound, how does the cell viability (Molm13) read?
The cell viability was 110 ± 11%.

What about the cell viability (Mv4-11) of the same compound?
Its cell viability is 90.7 ± 25%.

Which results are given for `O=C1NC(=O)C(c2cnc3ccccn23)=C1c1cn2c3c(cc(F)cc13)CN(C(=O)N1CCCCC1)CC2`?
cell viability (Molm13): 125 ± 6.1%; cell viability (Mv4-11): 89.9 ± 4.6%

How did the cell viability (Molm13) turn out when `CC(C)=CCC[C@](C)(O[C@@H]1O[C@H](CO)[C@@H](O)[C@H](O)[C@H]1O)[C@H]1CC[C@]2(C)[C@@H]1[C@H](O)C[C@@H]1[C@@]3(C)CC[C@H](O)C(C)(C)[C@@H]3[C@@H](O[C@@H]3O[C@H](CO)[C@@H](O)[C@H](O)[C@H]3O[C@@H]3OC[C@@H](O)[C@H](O)[C@H]3O)C[C@]12C` [Notoginsenoside R1] was run?
The cell viability was 110 ± 13%.

And the cell viability (Mv4-11)?
Its cell viability is 105 ± 7.3%.

`Cc1ccc(F)c(NC(=O)Nc2ccc(-c3cccc4[nH]nc(N)c34)cc2)c1` [Linifanib (ABT-869)] was tested. Which cell viability (Molm13) did it give?
Its cell viability is 61.8 ± 4%.

And the cell viability (Mv4-11)?
The cell viability was 73.9 ± 13%.
